# In the library only some 4.2% were active in any assay of this set; here they are far more common.
# S1P4 ag: S1P4 receptor agonists, primary screen, cell-based; S1P4-expressing cell line, agonist reporter assay; AID 1509, 2009; hit rate 0.35% among 220,000; Sphingosine 1-phosphate receptor 4 (Homo sapiens), O95977; activation, % at 4.98 µM; in the data active = activation above about 11%;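 also: 0% = DMSO vehicle and 100% = reference agonist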
# Target sequence (O95977 whole entry, looked up): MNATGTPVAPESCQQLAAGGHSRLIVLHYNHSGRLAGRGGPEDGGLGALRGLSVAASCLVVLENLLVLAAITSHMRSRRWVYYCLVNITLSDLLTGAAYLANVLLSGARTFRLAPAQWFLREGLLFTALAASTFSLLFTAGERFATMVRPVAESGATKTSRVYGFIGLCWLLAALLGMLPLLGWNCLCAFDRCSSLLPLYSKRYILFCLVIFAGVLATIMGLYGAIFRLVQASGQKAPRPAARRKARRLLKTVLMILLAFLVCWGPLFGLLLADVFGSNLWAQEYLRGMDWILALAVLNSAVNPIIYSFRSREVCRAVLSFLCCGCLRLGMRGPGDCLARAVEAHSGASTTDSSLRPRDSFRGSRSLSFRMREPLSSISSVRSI
# Hsp70 act: Hsp70 transcriptional activators, primary screen, cell-based, HeLa, Hsp70 promoter luciferase, luminescence, 10 µM | HeLa Hsp70 promoter luciferase reporter; scaled: vehicle 0, proteasome-inhibitor control 100% | activation, % at 10 µM | hit rate 0.04% among 200,000;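 active = activation above the mean across all tested compounds plus 3 SD, cutoff set per campaign, cut at about 5.5% in these data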;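 also: 100% = MG132 at 30 µM as the positive control and 0% = DMSO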
# CHOP inhibitor: inhibitors of CHOP promoter induction, primary screen, cell-based, unfolded protein response, luciferase reporter. CHO-K1 CHOP-promoter luciferase, tunicamycin-induced, 15-18 h. inhibition, % at 10 µM. hit rate 3.8% among 220,000. AID 2732, 2010;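 active = compounds that reduced the stress-induced luciferase reporter signal by more than about 70% of percent inhibition, limit read from the data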;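 also: 0% = tunicamycin plus vehicle and 100% = wells without tunicamycin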
# S1P4 antagonist: S1P4 receptor antagonists, primary screen, cell-based | hit rate 0.26% among 220,000 | Sphingosine 1-phosphate receptor 4 (Homo sapiens), O95977 | AID 1510, 2009 | S1P4-expressing cells, antagonist mode, reporter read-out | inhibition, % at 4.98 µM; in the data active = inhibition above about 29%;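 also: 0% = wells stimulated with agonist and 100% = vehicle wells without agonist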
# CHOP confirm: retest of CHOP induction inhibitors, confirmation, cell-based; shares compounds with CHOP inhibitor; CHO-CHOP promoter luciferase reporter, tunicamycin-induced, luminescence; inhibition, % at 10 µM; hit rate 45% among 2,100; AID 504437, 2011;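 active = mean of three repeat readings of reporter signal inhibition above a set limit, cut at about 70% in these data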;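 also: 0% = tunicamycin plus vehicle and 100% = wells lacking tunicamycin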
# * marks the source's active call; other numbers are inactive results; / = not tested or not shown.
SMILES,S1P4 ag,Hsp70 act,CHOP inhibitor,S1P4 antagonist,CHOP confirm
Cc1cccc(/C=N/Nc2ccc3ccccc3n2)c1,-1,0,97*,-8,99*
CC(=O)NCc1ccc(C(=O)CCl)s1,-1,0,108*,16,107*
CN=c1scc(-c2cccs2)n1/N=C/c1ccc(O)c(O)c1O,3,0,-3,-19,/
CC1(c2ccccc2)CC(C)(C)N2C(=O)C3(C(C#N)=C(N)Oc4cc(O)ccc43)c3cccc1c32 (stereo unspecified),-5,0,106*,9,104*
Clc1ccc(NNc2ccnc3cc(Cl)ccc23)cc1,0,0,13,-15,/
COc1ccccc1Oc1ccc2c(c1)C(=O)N(c1cccc3ncccc13)C2=O,0,0,63,-13,/
CC1(C)CC(=O)C2=C(C1)OC(N)=C(C#N)C21C(=O)N2CCCc3cccc1c32 (stereo unspecified),2,0,41,5,/
Oc1ccc(Br)cc1-c1nc2cnccn2c1NC1CCCCC1,-5,0,98*,0,87*
Fc1ccc(-n2cc(-c3ccccc3)c3c(NN4CCOCC4)ncnc32)cc1,-3,0,9,7,/
COc1cccc(OCC(O)CN2CCN(c3ccccn3)CC2)c1 (stereo unspecified),0,0,14,-7,/
O=C(c1ccccc1)c1ccccc1C(=O)N1CCN(C(=O)c2ccccc2)CC1,0,0,30,6,/
CCN(CC)c1ccc2cc(/C(N)=N/NC(=O)c3cccs3)c(=O)oc2c1,1,/,102*,-12,-5
Cc1ccc2nc(-c3ccc(NC(=O)CSc4ccccc4)cc3)[nH]c2c1,0,0,103*,1,-26
CC(=O)NCc1ccc(C(=O)CCl)cc1,1,0,106*,-15,-3
Cc1nc2ccccc2c2oc(C(=O)N3CCC(N4CCCCC4)CC3)cc12,-1,0,25,-6,/
COc1ccc(NC(=O)CSc2nnc(Cc3cccn3C)n2-c2ccc(F)cc2)cc1OC,0,0,16,-24,/
CC1(C)NC(=O)N(CCOc2ccc([N+](=O)[O-])cc2)C1=O,-2,0,6,-10,/
O=c1[nH]c(NCCO)nc2c1C1(CCCCC1)Cc1ccccc1-2,0,0,99*,-3,13
CC1C/C(=N\NC(N)=S)c2cc(Cl)ccc2S1 (stereo unspecified),1,/,-10,-8,/
COc1cc(NS(=O)(=O)c2ccc(Nc3nc(-c4ccccn4)cs3)cc2)nc(OC)n1,0,0,-18,-17,/
COc1cc(/C=N/Nc2snc(SC)c2C#N)cc(OC)c1OC,-1,0,20,-10,/
Cc1nc2ccc3nc(NC(=O)c4ccco4)sc3c2s1,1,0,/,-7,/
Cc1cc(NC(=O)Cn2nnc3sc4c(c3c2=O)CCCC4)no1,1,0,61,-4,/
Nc1nnnn1/N=C/C(Br)=C/c1ccccc1,-3,1,/,-15,90*
CC1Cc2ccccc2N1S(=O)(=O)c1cnc(Cl)c(Cl)c1 (stereo unspecified),1,/,-35,3,/
SMILES,S1P4 ag,Hsp70 act,CHOP inhibitor,S1P4 antagonist,CHOP confirm
CCCCn1c(/N=C/c2ccc3c(c2)OCO3)nc2ccccc21,0,0,98*,-6,-1
O=C(NCC1CCCO1)c1ccc2c(=O)n(Cc3cccc(Br)c3)c(=S)[nH]c2c1 (stereo unspecified),0,0,107*,-5,-14
O=C(Nc1ccc(F)cc1)N1CCn2c(nc3ccccc32)C1,-3,0,98*,13,-3
O=S(=O)(/C(=C/c1ccc(C(F)(F)F)cc1)c1nc2ccccc2[nH]1)c1ccccc1,-1,3,109*,92*,134*
O=S(=O)(Nc1cccc2c1CCCC2)c1cccc(C(F)(F)F)c1,-1,0,107*,-10,120*
O=C(CNC(=O)C12CC3CC(CC(C3)C1)C2)OCc1cc(=O)n2cc(Br)ccc2n1,0,0,9,-5,/
CCOC(=O)c1c2ccc(OCC(=O)N/N=C/c3ccc(C)cc3)cc2n2ccccc12,-3,0,104*,-21,114*
